# Results as given in the supplement of paper PMC8728848.
# The full list was thinned out, with the strongest signals kept by preference.
# How the values were obtained:
# Experiment in all cases: glycan array binding signal (z-score within array); higher = stronger binding
# Settings in all cases: glycan notation: IUPAC condensed, linker removed
# [1] = target: Fuc(a1-2)Gal(b1-3)GlcNAc(b1-2)Man(a1-3)[Fuc(a1-2)Gal(b1-3)GlcNAc(b1-2)Man(a1-6)]Man(b1-4)GlcNAc(b1-4)GlcNAc
# How it was run: (§1)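 Columns mapping to the same glycan were averaged after glycan names were converted to IUPAC-condensed notation. The data come from 3228 arrays in the Consortium for Functional Glycomics database, limited to those with an available protein sequence. Binding is reported as a within-array Z-score averaged across arrays of one protein sequence and across linkers.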
# [2] = target: Fuc(a1-2)Gal(b1-3)GlcNAc(b1-3)Gal(b1-4)Glc
# How it was run: as §1
# [3] = target: Fuc(a1-2)Gal(b1-3)GlcNAc(b1-3)[Gal(b1-4)GlcNAc(b1-6)]Gal(b1-4)Glc
# How it was run: as §1
# Fuc(a1-2)Gal(b1-4)Glc = target: Fuc(a1-2)Gal(b1-4)Glc
# How it was run: as §1
# [4] = target: Fuc(a1-2)Gal(b1-4)GlcNAc(b1-6)GalNAc
# How it was run: as §1
# [5] = target: Fuc(a1-2)[Gal(a1-3)]Gal(b1-3)GalNAc
# How it was run: as §1
# [6] = target: Fuc(a1-2)[Gal(a1-3)]Gal(b1-4)Glc
# How it was run: as §1
# [7] = target: Fuc(a1-2)[Gal(a1-4)]Gal(b1-4)GlcNAc
# How it was run: as §1
# [8] = target: Fuc(a1-2)[GalNAc(a1-3)]Gal(b1-4)GlcNAc
# How it was run: as §1
# [9] = target: Fuc(a1-3)[Gal(b1-4)]GlcNAc(b1-2)Man(a1-3)[Fuc(a1-3)[Gal(b1-4)]GlcNAc(b1-2)Man(a1-6)]Man(b1-4)GlcNAc(b1-4)GlcNAc
# How it was run: as §1
# [10] = target: Fuc(a1-3)[Gal(b1-4)]GlcNAc(b1-6)GalNAc
# How it was run: as §1
# [11] = target: Gal(a1-3)Gal(b1-3)GlcNAc(b1-2)Man(a1-3)[Gal(a1-3)Gal(b1-3)GlcNAc(b1-2)Man(a1-6)]Man(b1-4)GlcNAc(b1-4)GlcNAc
# How it was run: as §1
# [12] = target: Gal(a1-3)Gal(b1-3)[Fuc(a1-4)]GlcNAc(b1-2)Man(a1-3)[Gal(a1-3)Gal(b1-3)[Fuc(a1-4)]GlcNAc(b1-2)Man(a1-6)]Man(b1-4)GlcNAc(b1-4)GlcNAc
# How it was run: as §1
# [13] = target: Gal(a1-4)Gal(b1-3)GlcNAc(b1-2)Man(a1-3)[Gal(a1-4)Gal(b1-3)GlcNAc(b1-2)Man(a1-6)]Man(b1-4)GlcNAc(b1-4)GlcNAc
# How it was run: as §1
# Gal(a1-4)Gal(b1-4)Glc = target: Gal(a1-4)Gal(b1-4)Glc
# How it was run: as §1
# [14] = target: Gal(b1-3)GlcNAc(b1-2)Man(a1-3)[Gal(b1-3)GlcNAc(b1-2)Man(a1-6)]Man(b1-4)GlcNAc(b1-4)GlcNAc
# How it was run: as §1
# [15] = target: Gal(b1-3)GlcNAc(b1-3)Gal(b1-4)[Fuc(a1-3)]GlcNAc(b1-6)[Gal(b1-3)GlcNAc(b1-3)]Gal(b1-4)Glc
# How it was run: as §1
# Gal(b1-3)GlcNAc6S = target: Gal(b1-3)GlcNAc6S
# How it was run: as §1
# [16] = target: Gal(b1-4)GlcNAc(b1-2)Man(a1-3)[Man(a1-6)]Man(b1-4)GlcNAc(b1-4)GlcNAc
# How it was run: as §1
# [17] = target: Gal(b1-4)GlcNAc(b1-3)Gal(b1-4)GlcNAc(b1-3)Gal(b1-4)GlcNAc(b1-2)Man(a1-3)[Gal(b1-4)GlcNAc(b1-3)Gal(b1-4)GlcNAc(b1-3)Gal(b1-4)GlcNAc(b1-2)Man(a1-6)]Man(b1-4)GlcNAc(b1-4)GlcNAc
# How it was run: as §1
# [18] = target: Gal(b1-4)GlcNAc(b1-3)Gal(b1-4)GlcNAc(b1-3)Gal(b1-4)GlcNAc(b1-3)Gal(b1-4)GlcNAc(b1-2)Man(a1-3)[Gal(b1-4)GlcNAc(b1-3)Gal(b1-4)GlcNAc(b1-3)Gal(b1-4)GlcNAc(b1-3)Gal(b1-4)GlcNAc(b1-2)Man(a1-6)]Man(b1-4)GlcNAc(b1-4)GlcNAc
# How it was run: as §1
# [19] = target: Gal(b1-4)GlcNAc(b1-3)Gal(b1-4)GlcNAc(b1-3)Gal(b1-4)GlcNAc(b1-3)Gal(b1-4)GlcNAc(b1-3)Gal(b1-4)GlcNAc(b1-2)Man(a1-3)[Gal(b1-4)GlcNAc(b1-3)Gal(b1-4)GlcNAc(b1-3)Gal(b1-4)GlcNAc(b1-3)Gal(b1-4)GlcNAc(b1-3)Gal(b1-4)GlcNAc(b1-2)Man(a1-6)]Man(b1-4)GlcNAc(b1-4)GlcNAc
# How it was run: as §1
# [20] = target: Gal(b1-4)GlcNAc(b1-3)Gal(b1-4)[Fuc(a1-3)]GlcNAc(b1-3)Gal(b1-4)[Fuc(a1-3)]GlcNAc
# How it was run: as §1
# [21] = target: Gal(b1-4)GlcNAc(b1-6)GalNAc
# How it was run: as §1
# Gal3S(b1-3)GlcNAc = target: Gal3S(b1-3)GlcNAc
# How it was run: as §1
# Gal6S(b1-4)Glc6S = target: Gal6S(b1-4)Glc6S
# How it was run: as §1
# Gal6S(b1-4)GlcNAc = target: Gal6S(b1-4)GlcNAc
# How it was run: as §1
# GalNAc(b1-4)Gal(b1-4)Glc = target: GalNAc(b1-4)Gal(b1-4)Glc
# How it was run: as §1
# [22] = target: Glc(a1-6)Glc(a1-6)Glc(a1-6)Glc
# How it was run: as §1
# Glc(b1-4)Glc = target: Glc(b1-4)Glc
# How it was run: as §1
# [23] = target: GlcA3S(b1-3)Gal(b1-4)GlcNAc(b1-3)Gal(b1-4)Glc
# How it was run: as §1
# [24] = target: GlcNAc(b1-3)Gal(b1-4)GlcNAc
# How it was run: as §1
# [25] = target: GlcNAc(b1-3)Gal(b1-4)GlcNAc(b1-3)Gal(b1-4)GlcNAc(b1-3)Gal(b1-4)GlcNAc(b1-2)Man(a1-3)[GlcNAc(b1-3)Gal(b1-4)GlcNAc(b1-3)Gal(b1-4)GlcNAc(b1-3)Gal(b1-4)GlcNAc(b1-2)Man(a1-6)]Man(b1-4)GlcNAc(b1-4)[Fuc(a1-6)]GlcNAc
# How it was run: as §1
# GlcNAc(b1-3)Man = target: GlcNAc(b1-3)Man
# How it was run: as §1
# [26] = target: GlcNAc(b1-4)Gal(b1-4)GlcNAc
# How it was run: as §1
# [27] = target: GlcNAc(b1-4)GlcNAc(b1-4)GlcNAc(b1-4)GlcNAc(b1-4)GlcNAc(b1-4)GlcNAc
# How it was run: as §1
# GlcNAc(b1-6)GalNAc = target: GlcNAc(b1-6)GalNAc
# How it was run: as §1
# [28] = target: Man(a1-2)Man(a1-2)Man(a1-6)[Man(a1-3)]Man
# How it was run: as §1
# [29] = target: Man(a1-3)[Man(a1-6)]Man(a1-6)[Man(a1-3)]Man
# How it was run: as §1
# Man(a1-6)Man = target: Man(a1-6)Man
# How it was run: as §1
# [30] = target: Neu5Ac(a2-3)Gal(b1-4)GlcNAc(b1-2)[Neu5Ac(a2-3)Gal(b1-4)GlcNAc(b1-6)]Man(a1-6)[Neu5Ac(a2-3)Gal(b1-4)GlcNAc(b1-2)Man(a1-3)][GlcNAc(b1-4)]Man(b1-4)GlcNAc(b1-4)GlcNAc
# How it was run: as §1
# [31] = target: Neu5Ac(a2-6)Gal(b1-3)GlcNAc(b1-3)[Gal(b1-4)GlcNAc(b1-6)]Gal(b1-4)Glc
# How it was run: as §1
# [32] = target: Neu5Ac(a2-6)Gal(b1-4)GlcNAc
# How it was run: as §1
# [33] = target: Neu5Ac(a2-6)Gal(b1-4)GlcNAc(b1-2)Man(a1-6)[GlcNAc(b1-2)Man(a1-3)]Man(b1-4)GlcNAc(b1-4)GlcNAc
# How it was run: as §1
# [34] = target: Neu5Ac(a2-6)Gal(b1-4)GlcNAc(b1-2)[Neu5Ac(a2-6)Gal(b1-4)GlcNAc(b1-4)]Man(a1-3)[GlcNAc(b1-4)][Neu5Ac(a2-6)Gal(b1-4)GlcNAc(b1-2)[Neu5Ac(a2-6)Gal(b1-4)GlcNAc(b1-6)]Man(a1-6)]Man(b1-4)GlcNAc(b1-4)GlcNAc
# How it was run: as §1
# [35] = target: Neu5Ac(a2-6)Gal(b1-4)GlcNAc(b1-3)Gal(b1-4)GlcNAc(b1-3)GalNAc
# How it was run: as §1
# [36] = target: Neu5Ac(a2-6)Gal(b1-4)GlcNAc(b1-3)GalNAc
# How it was run: as §1
# Neu5Gc(a2-6)GalNAc = target: Neu5Gc(a2-6)GalNAc
# How it was run: as §1
binder,measurement,setting,value
PX9961Q-bfa-504-27-504 (Bacteroides fragilis) (protein) NDWLDRKPADGIPSEDAITNYNDALTARTGMYDGIQGNSNATSYYGARMFYYGDVRADDMQARTQGMRSSSCYEMLYTVDDAPNMWNIPYNVIRRANRLIEAINEKKVTDATEAQIGKIYSEALVVRALVHFDLVRIYGMPYTADNGASLGVPVIVKPLERNDLPSRNTVAEVYTQVITDLTDAINSGYLAKDQTPGYINEWAAKALLTRVYLTKGDNENALKVAEDIITNSPYKLWTNEEYVNAWYKSNGAHTNEMIFEVVNASNDDWTDRNGIAYLLNENGYADAIVTKSFMNMLSQDPKDVRIGMVLPAQYDKDLQEEYGDAKIFINKFPADKDDVGEMRLNNLPLLRLSEVYLSAAEAAAKLGGHQDKAAKYLNEIVQRANPEAKAISEADATVERIILERRKEMIGEGQRYFDALRNNETIVRYKDEGDKGYHYSLIKESQSFDRTYFRAILPIPVDETNVNPNLRAQQNPGY,glycan array binding signal (z-score),[1],2.69
same,glycan array binding signal (z-score),[2],0.015
same,glycan array binding signal (z-score),[3],-0.322
same,glycan array binding signal (z-score),Fuc(a1-2)Gal(b1-4)Glc,-0.701
same,glycan array binding signal (z-score),[4],0.145
same,glycan array binding signal (z-score),[5],0.904
same,glycan array binding signal (z-score),[6],0.106
same,glycan array binding signal (z-score),[7],1.12
same,glycan array binding signal (z-score),[8],-0.704
same,glycan array binding signal (z-score),[9],0.155
same,glycan array binding signal (z-score),[10],4.03
same,glycan array binding signal (z-score),[11],0.772
same,glycan array binding signal (z-score),[12],8.13
same,glycan array binding signal (z-score),[13],2.6
same,glycan array binding signal (z-score),Gal(a1-4)Gal(b1-4)Glc,0.623
same,glycan array binding signal (z-score),[14],3.77
same,glycan array binding signal (z-score),[15],12.8
same,glycan array binding signal (z-score),Gal(b1-3)GlcNAc6S,-0.822
same,glycan array binding signal (z-score),[16],-0.622
same,glycan array binding signal (z-score),[17],2.45
same,glycan array binding signal (z-score),[18],2.49
same,glycan array binding signal (z-score),[19],0.85
same,glycan array binding signal (z-score),[20],-0.284
same,glycan array binding signal (z-score),[21],0.056
same,glycan array binding signal (z-score),Gal3S(b1-3)GlcNAc,-0.053
same,glycan array binding signal (z-score),Gal6S(b1-4)Glc6S,-0.063
same,glycan array binding signal (z-score),Gal6S(b1-4)GlcNAc,-0.679
same,glycan array binding signal (z-score),GalNAc(b1-4)Gal(b1-4)Glc,0.821
same,glycan array binding signal (z-score),[22],-0.611
same,glycan array binding signal (z-score),Glc(b1-4)Glc,-0.009
same,glycan array binding signal (z-score),[23],-1.22
same,glycan array binding signal (z-score),[24],-0.27
same,glycan array binding signal (z-score),[25],2.65
same,glycan array binding signal (z-score),GlcNAc(b1-3)Man,0.083
same,glycan array binding signal (z-score),[26],-0.752
same,glycan array binding signal (z-score),[27],-0.594
same,glycan array binding signal (z-score),GlcNAc(b1-6)GalNAc,0.361
same,glycan array binding signal (z-score),[28],0.712
same,glycan array binding signal (z-score),[29],0.661
same,glycan array binding signal (z-score),Man(a1-6)Man,-0.352
same,glycan array binding signal (z-score),[30],0.676
same,glycan array binding signal (z-score),[31],6.14
same,glycan array binding signal (z-score),[32],-0.355
same,glycan array binding signal (z-score),[33],-0.638
same,glycan array binding signal (z-score),[34],2.53
same,glycan array binding signal (z-score),[35],-0.164
same,glycan array binding signal (z-score),[36],-0.107
same,glycan array binding signal (z-score),Neu5Gc(a2-6)GalNAc,0.187
